Screens: PubChem BioAssay, several laboratories
In the library only some 4.5% were active in any assay of this set; here they are far more common.
Rce1 inhib = yeast Ras-converting enzyme inhibition. Q03530. yeast membranes, quenched prenylated peptide cleavage fluorescence. calls only. hit rate 0.27% among 290,000. AID 2563;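 active = fall in fluorescence gain of 50% or more versus controls, with final raw signal at or below 3038400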;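 also: plate controls were neutral control wells for no effect and wells lacking membranes for full effect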
HDAC3 inh = human HDAC3 inhibition. O15379. recombinant HDAC3, fluorogenic peptide/trypsin coupled, fluorescence. inhibition, % at 8.3 µM. hit rate 0.15% among 320,000; in the data active = inhibition above about 26%, passing the limit was not always enough
Target sequence (O15379 whole entry, looked up): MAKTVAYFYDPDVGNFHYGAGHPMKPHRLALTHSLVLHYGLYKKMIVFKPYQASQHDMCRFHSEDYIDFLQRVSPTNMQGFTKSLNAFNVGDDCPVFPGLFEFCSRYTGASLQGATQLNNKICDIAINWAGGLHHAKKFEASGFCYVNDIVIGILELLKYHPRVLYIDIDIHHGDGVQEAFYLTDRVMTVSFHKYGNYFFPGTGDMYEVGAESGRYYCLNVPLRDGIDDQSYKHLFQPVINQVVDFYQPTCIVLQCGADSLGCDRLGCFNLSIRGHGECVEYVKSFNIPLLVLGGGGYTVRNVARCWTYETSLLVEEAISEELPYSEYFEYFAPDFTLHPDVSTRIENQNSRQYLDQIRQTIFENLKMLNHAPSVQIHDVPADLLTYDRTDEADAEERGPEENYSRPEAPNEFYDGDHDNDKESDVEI
Efflux pump mplx = inhibitors of Candida antifungal efflux pumps expressed in yeast; S. cerevisiae Candida pump triplex, Nile Red efflux; inhibition, % at 10 µM; hit rate 0.44% among 330,000;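 active = plate passing quality check with inhibition over a set limit, or well fluorescence over plate mean plus 4 SD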;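 also: Nile Red retained in pooled yeast measured as flow cytometry median fluorescence; 0% = buffer negative control and 100% = Enniatin B positive control; higher means more Nile Red kept so more efflux inhibition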
Rtt109 Vps75 = blocks Candida albicans Rtt109/Vps75 acetyltransferase activity. purified Rtt109/Vps75, ThioGlo CoA-SH fluorescence, 4 h. inhibition, % at 34.9 µM. hit rate 0.16% among 330,000. AID 540336;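 active = inhibition of at least 50% in every replicate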
ALR H2O2 inh = blocks human ALR sulfhydryl oxidase activity. P55789. purified ALR, DTT oxidation, H2O2 HRP-luminol luminescence. inhibition, % (concentration not given with the values). hit rate 3.8% among 290,000;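 active = mean replicate inhibition above about 79%, with every replicate also reaching it, limit read from the data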
GRK2 inh = human GRK2 inhibition via aptamer displacement; hit rate 0.59% among 330,000; bead flow cytometry, FAM-aptamer displacement from GRK2; inhibition of aptamer binding, % at 10 µM; P25098; AID 488847;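 active = inhibition of aptamer binding above 40%, roughly 3 SD of noise, on plates passing a quality check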;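 also: median bead fluorescence of bound FAM aptamer so fluorescent compounds give negative values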
* marks the source's active call; other numbers are inactive results.

Screening C/C(CC(=O)NCc1ccco1)=N\NC(=O)c1ccc([N+](=O)[O-])cc1Cl returned Rce1 inhib active, HDAC3 inh 1, Efflux pump mplx 0, Rtt109 Vps75 5 and GRK2 inh 0.
Screening CCO[C@@H]1OC(C(=O)N2CCN(Cc3ccccc3)CC2)=C[C@H](c2ccccc2)[C@H]1CCCO returned Rce1 inhib active, HDAC3 inh 1, Efflux pump mplx 0, Rtt109 Vps75 3 and GRK2 inh 1.
Screening Cc1ccccc1CS(=O)(=O)c1ccc(C(=O)N2CCC(C)CC2)cc1[N+](=O)[O-] returned Rce1 inhib inactive, HDAC3 inh -2, Efflux pump mplx 0, Rtt109 Vps75 -12, ALR H2O2 inh 97* and GRK2 inh 0.
COc1ccc(Nc2c(-c3ccco3)nc3ccc(C)cn23)cc1 was read as Rce1 inhib inactive, HDAC3 inh -5, Efflux pump mplx 0, Rtt109 Vps75 -7, ALR H2O2 inh 9 and GRK2 inh 0.
Screening COc1cc(/C=N/Nc2nc3c(c(=O)n(C)c(=O)n3C)n2Cc2ccccc2)ccc1OC(=O)c1ccco1 returned Rce1 inhib inactive, HDAC3 inh 6, Efflux pump mplx 0, Rtt109 Vps75 20, ALR H2O2 inh -8 and GRK2 inh 23.
`CCCN1CCC(NC(=O)C2CC=CCC2C(=O)O)CC1` (stereo not drawn) gave Rce1 inhib inactive, HDAC3 inh 1, Efflux pump mplx 0, Rtt109 Vps75 -23, ALR H2O2 inh -9 and GRK2 inh 0.
Nn1c(SCC(=O)Nc2ccc(Oc3ccccc3)cc2)nnc1C1CC1 was read as Rce1 inhib inactive, HDAC3 inh 7, Efflux pump mplx -1, Rtt109 Vps75 15, ALR H2O2 inh 28 and GRK2 inh 3.
Cc1nn(Cc2ccccc2)c2c1C(c1ccncc1)C(C#N)=C(N)O2 (stereo not drawn) was read as Rce1 inhib inactive, HDAC3 inh -6, Efflux pump mplx 0, Rtt109 Vps75 0, ALR H2O2 inh 46 and GRK2 inh 0.
For O=C(Nc1ccccc1)Nc1ccc(O)c2ccccc12 the results were Rce1 inhib inactive, HDAC3 inh -2, Efflux pump mplx 0, ALR H2O2 inh 87* and GRK2 inh 2.
Nc1nc(Nc2ccc(Cl)cc2)n[nH]1 was read as Rce1 inhib inactive, HDAC3 inh 5, Efflux pump mplx 0, Rtt109 Vps75 -5, ALR H2O2 inh 99* and GRK2 inh 0.
O=C(CSC1=Nc2ccccc2C2CC=NN12)Nc1ccc(F)c(F)c1F (stereo not drawn) was read as HDAC3 inh -6, Efflux pump mplx 0, Rtt109 Vps75 4, ALR H2O2 inh 71 and GRK2 inh 0.
Cn1cccc1CC(=O)N/N=C/c1ccc([N+](=O)[O-])cc1 was read as Rce1 inhib inactive, HDAC3 inh 2, Efflux pump mplx 0, ALR H2O2 inh 99* and GRK2 inh 0.
`Cc1ccc(-c2csc(N)n2)s1` gave Rce1 inhib inactive, HDAC3 inh 1, Efflux pump mplx 0, Rtt109 Vps75 9, ALR H2O2 inh 99* and GRK2 inh 1.
For CC(=O)c1ccccc1OC(=O)c1ccc([N+](=O)[O-])o1 the results were Rce1 inhib inactive, HDAC3 inh 0, Efflux pump mplx 0, Rtt109 Vps75 58*, ALR H2O2 inh -24 and GRK2 inh 0.
`O=C(N/N=C/c1ccc(O)cc1)c1ccc(NC(=O)c2ccccc2Br)cc1` gave Rce1 inhib inactive, HDAC3 inh 14, Efflux pump mplx 0, Rtt109 Vps75 -2, ALR H2O2 inh 79* and GRK2 inh 2.
O=C1c2c(O)cc(O)cc2O[C@H](c2ccc(O)c(O)c2)[C@@H]1O was read as Rce1 inhib inactive, HDAC3 inh 3, Efflux pump mplx 0, ALR H2O2 inh 99* and GRK2 inh 3.
O=c1ccc(-c2ccccc2)no1 was read as Rce1 inhib inactive, HDAC3 inh -7, Efflux pump mplx 0, Rtt109 Vps75 -6 and GRK2 inh 0.
For CCC(C)C(=O)N1CCc2cc(-c3csc(N)n3)ccc21 (stereo not drawn) the results were Rce1 inhib inactive, HDAC3 inh 8, Efflux pump mplx 0, Rtt109 Vps75 8, ALR H2O2 inh 98* and GRK2 inh 0.
`COc1ccccc1NC(=S)NCc1ccc(F)cc1` gave Rce1 inhib inactive, HDAC3 inh -2, Efflux pump mplx 0, Rtt109 Vps75 -6, ALR H2O2 inh -24 and GRK2 inh 2.
`COc1cc(C(=O)NCc2nnc(SCC(=O)Nc3cccc(C(F)(F)F)c3)o2)cc(OC)c1OC` gave Rce1 inhib inactive, HDAC3 inh 2, Efflux pump mplx 0, Rtt109 Vps75 -3, ALR H2O2 inh -58 and GRK2 inh 0.
Screening CCC(CC)C(=O)OCC(=O)Nc1cccc([N+](=O)[O-])c1 returned Rce1 inhib inactive, HDAC3 inh 6, Efflux pump mplx 0, Rtt109 Vps75 8, ALR H2O2 inh 11 and GRK2 inh 2.
Cc1nc(C)c(-c2csc(Nc3cccnc3)n2)s1 was read as Rce1 inhib inactive, HDAC3 inh 1, Efflux pump mplx 0, Rtt109 Vps75 13, ALR H2O2 inh 89* and GRK2 inh 0.
O=C(CN1CCOCC1)NNc1c2ccccc2nc2ccccc12 was read as Rce1 inhib inactive, HDAC3 inh 2, Efflux pump mplx 0, Rtt109 Vps75 3, ALR H2O2 inh 98* and GRK2 inh 3.
COc1ccc(N2CCN(C(=O)C3CCCN3S(=O)(=O)c3cccc4nsnc34)CC2)cc1 (stereo not drawn) was read as Rce1 inhib inactive, HDAC3 inh inconclusive, Efflux pump mplx 0, Rtt109 Vps75 6, ALR H2O2 inh 62 and GRK2 inh 2.
Screening Cc1cc(C)n(CCC(=O)N2CCCC(N3CCN(c4cccc(Cl)c4)CC3)C2)n1 (stereo not drawn) returned Rce1 inhib inactive, HDAC3 inh -1, Efflux pump mplx 0, Rtt109 Vps75 6, ALR H2O2 inh 17 and GRK2 inh 0.
For COc1ccc(S(=O)(=O)CC(O)CN2CCCC2=O)cc1 (stereo not drawn) the results were Rce1 inhib inactive, HDAC3 inh -3, Efflux pump mplx 0, Rtt109 Vps75 -1, ALR H2O2 inh 7 and GRK2 inh 0.
For Nc1cc(-c2ccccc2)nn1S(=O)(=O)c1ccc(Br)cc1 the results were Rce1 inhib inactive, HDAC3 inh -4, Efflux pump mplx 0, Rtt109 Vps75 -5, ALR H2O2 inh 99* and GRK2 inh 1.
`CCOC(=O)CSC(=S)NC(=O)c1ccc(OC)cc1` gave Rce1 inhib inactive, HDAC3 inh 79*, Efflux pump mplx 0, Rtt109 Vps75 8, ALR H2O2 inh 100* and GRK2 inh 4.
COc1cc(NCCCCCCCN)c2ncccc2c1 was read as Rce1 inhib inactive, HDAC3 inh 6, Efflux pump mplx 0, Rtt109 Vps75 7, ALR H2O2 inh 96* and GRK2 inh 2.
